This is an account of results in PubChem BioAssay (NCATS).

SMILES strings stand for the structures. Where “and” joins values, the source holds several entries; their conditions need not be identical. Equal values may be shown once. Results filed as inconclusive are left out. A number with no mark means an inactive call. Calls come from the whole dose curve; as a rule, active = well fitted activation curve with a large enough effect; inconclusive = small, poorly fitted or top-dose-only effect; inactive = flat fitted curve, though single readings scatter.

A short description of this assay: qHTS assay for environmental chemicals that activate the Aryl hydrocarbon Receptor (AhR) signaling pathway (AID 651777). Note: % of control where 0% means no effect; nearly all actives have a fitted effect of over 15% in size. The settings on record: 1A2-DRE human hepatoma cells, luciferase, 24 h; activation: hits give high values. An excerpt: National Center for Advancing Translational Sciences [NCATS]
NIH Chemical Genomics Center [NCGC]
U.S. Environmental Protection Agency [EPA]
National Institutes of Environmental Health Sciences [NIEHS]
National Toxicology Program [NTP]
The Aryl hydrocarbon Receptor (AhR) plays a critical role in the development of cancer or neoplasm and its formation is most likely due to genetic mutations and the influence of environment. Exposure to environmental pollutants such as polycyclic aromatic hydrocarbons (PAH), their halogenated derivatives and heterocyclic amines causes the induction of phase I and II enzymes. The transcriptional activation of CYP1A2 is directly regulated by AhR.
A cell based assay (1A2-DRE cells, developed by Puracyp, Inc., CA) was used to assess the activation of AhR. Human hepatoma cells were stably transfected with the dioxin response element (DRE) and CYP1A2 promoter fused to a luciferase gene. Increased luciferase activity can be used to identify the compounds that cause the induction of CYP1A2 and AhR activation.
1,200 cells in 5 uL/well were dispensed into white wall/solid bottom 1536-well plates using a Multidrop Combi (Thermo Scientific) dispenser. Following transfer of 23 nL compound or DMSO vehicle by a pin tool, the plates were incubated 24 hr at 37 C and 5% CO2. 5 ul One-Glo (Promega) was then added to each well and following 30 min incubation at room temperature, luciferase activity was quantified on a ViewLux CCD-based plate reader.
For `CCc1ccccc1O`, the activation was -0.147%.
For the molecule `Cc1cccc(C)c1O`, the activation is 0.0984%.
`CC(=O)OC(C)C`: the activation was -2.35%.
Under `Oc1c(Cl)ccc(Cl)c1Cl` stands -0.586%; under `CSc1ccc(C=O)cc1`, 0.018%.
To `Cc1ccc(Cl)cc1N` belongs -0.729%; to `CCOCCOCC`, 1.1%; to `ICCc1ccccc1`, 3.65%.
Under `N#CC1(O)CCCCC1` stands 2.1%.
Consider `CC(C)=CCl`, for which the activation was 2.36%.
As for `CC(=O)c1cccc([N+](=O)[O-])c1`, the activation was 1.48%.
Turning to `NC(=O)/N=N/C(N)=O`, the activation was -0.307%.
Under `Nc1cc(S(=O)(=O)O)ccc1O` stands -0.613%.
Regarding `C/C=C1\CC2C=CC1C2` (stereo not given), the activation is -0.171%.
Turning to `Cc1cc([N+](=O)[O-])ccc1N`, the activation is 0.911%.
Regarding `CCCCCCC(=O)O`, the activation was 0.903%.
On to `O=C1OC(=O)c2cc([N+](=O)[O-])ccc21`, for which the activation was -0.234%.
With `CCCCCNCCCCC`, the activation is 0.294% and -0.372%.
On to `Cc1cccc2ccccc12`, for which the activation was -0.124%.
`CC(C)C=O`: the activation is 0.299%.
Under `FC(F)(F)c1cccc(Cl)c1` stands -0.497%.
In the case of `C=CC(=O)NC(C)C`, the activation was -0.429%.
For the molecule `CCC(C)(C)C`, the activation is -1.03%.
As to `CC(C)(C)OC=O`, the activation was -1.07%.
With `COC(=O)CS`, the activation is -0.254%.
`Cc1ccc(C)c(O)c1`: the activation is 0.145%.
Consider `Nc1cc([N+](=O)[O-])ccc1C(=O)O`, for which the activation is 3.7% and 3.8%.
As for `Cc1ccccc1C(=O)O`, the activation is 0.336%.
Consider `BrC/C=C/CBr`, for which the activation was 0.145%.
To `CCCCN(CCO)CCCC` belongs -0.692%; to `NC(=O)c1cccc([N+](=O)[O-])c1`, 0.373%.
To `Cc1ccc2ncccc2c1` belongs 3.02%; to `O=C(Cl)c1c(Cl)cccc1Cl`, -1.9%.
Under `CNc1ccccc1` stands 1.11%; under `CC(C)c1ccccc1`, -1.48%; under `Cc1cc(C2(c3cc(C)c(O)cc3C)OS(=O)(=O)c3ccccc32)c(C)cc1O`, 0.42%.
In the case of `Cc1ccccc1Br`, the activation was -0.782%.
`O=C(O)c1ccc(CO)o1`: the activation was -0.734%.
`CCCCC(CC)CO` (stereo not given): the activation was -0.248%.
Consider `O=c1[nH][nH]c(=O)c2cc([N+](=O)[O-])ccc12`, for which the activation was 1.03%.
